Shiga inhibitor = blocks Shiga toxin action in Vero cells. inhibition, % at 38.7 µM. 290,000 compounds, 9.2% hits. Vero cells, Shiga toxin protein synthesis inhibition reporter; in the data active = inhibition mostly above about 28%, no sharp cut-off; inactive = mostly below about 43%; note: 0% is about no effect
CHX counter = affects cycloheximide protein synthesis inhibition readout, counter-screen | cell reporter, cycloheximide protein synthesis inhibition counterscreen | max response, % | 300,000 compounds, 12% hits | AID 2314; in the data active = max response mostly above about 13%, no sharp cut-off; inactive = mostly below about 14%; note: read at 38.3 µM for the half of the compounds with a filed dose; 0% is about no effect
AMA1-RON2 inh = disrupts binding of P. falciparum AMA1 to RON2 | AlphaScreen AMA1-biotinylated RON2 peptide binding | Potency, µM (highest dose often 58.2 µM), inactives show at the top dose activity change, negative = inhibition, usual class: inhibitors | 360,000 compounds, 0.2% hits;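 note: potency is the fitted concentration of half-maximal effect; 0% = vehicle wells and -100% = peptide control; nearly all actives have a fitted effect of over 45% in size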
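AMA1 (3D7) with his tag at 25 nM final met compounds first, then biotinylated RON2 peptide at 25 nM; detection used donor plus acceptor beads, 10 µg/mL apiece, read by AlphaScreen after 30 min at room temperature.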
Pf growth 96h = P. falciparum growth inhibition at 96 hour, primary screen for plastid delayed-death inhibitors | 320,000 compounds, 6.9% hits | P. falciparum luciferase reporter growth, 96 h | Potency, µM (titrated, usually from 28.7 µM), without a hit: top-dose activity change, negative = inhibition, hits mostly inhibitors; note: potency is the fitted concentration of half-maximal effect; % is set by controls: 0 for no effect and ±100 for the full control effect
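P. falciparum expressing integrated firefly luciferase, in erythrocytes at 2% hematocrit, 0.05% parasitemia, incubated with compounds 96 h at 37 C, 5% CO2. Growth inhibition read as loss of luminescence; two-generation exposure targets delayed-death apicoplast inhibitors.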
Pf growth 48h = P. falciparum growth inhibition at 48 hours (one generation) | P. falciparum luciferase growth in erythrocytes, 48 h | Potency, µM (top dose mostly 28.7 µM), without a hit: top-dose activity change, negative = inhibition, most hits filed as inhibitors | 310,000 compounds, 5.9% hits; note: potency is the fitted concentration of half-maximal effect; % is set by controls: 0 for no effect and ±100 for the full control effect
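Here the parasites carry a stable luciferase gene and grow inside erythrocytes in Albumax-based RPMI medium with compound for one erythrocytic cycle. Activity is scored as loss of luminescent signal.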
SARS PLpro yeast = SARS-CoV PLP inhibition in yeast; Potency, µM (titrated, usually from 32.9 µM), without a hit: at the top dose activity, positive = growth rescue, hits mostly activators; 330,000 compounds, 0.19% hits; S. cerevisiae expressing SARS-CoV PLpro, growth rescue; calls by dose curve; note: potency is the fitted concentration of half-maximal effect; 0% is about no effect; nearly all actives have a fitted effect of over 55% in size
Numbers without * were called inactive; i = inactive; ? = inconclusive; . = not tested or not shown; [ ] = dose if it differs, or a comment. This is a sample that favours compounds with a hit; in the whole collection about 19% have one here. Unless noted, calls come from the whole dose curve; as a rule, active = well fitted curve in the direction sought with a large enough effect; inconclusive = small, poorly fitted or top-dose-only effect, or another doubt; inactive = no such curve, though single readings can be large; an effect the other way counts as inactive or inconclusive.

SMILES	Shiga inhibitor	CHX counter	AMA1-RON2 inh	Pf growth 96h	Pf growth 48h	SARS PLpro yeast
Cc1ccc(C)c(NC(=S)N/N=C2/CCCCc3ccccc32)c1	11	7	28%[2.32 µM]	4.1µM*	8.3µM*	?
Cc1nc(-c2cccnc2)sc1C(=O)Nc1ccc(F)cc1F	-11	2	0%	47%	4%	8%
c1ccc(COc2ccc(CN3CCN(c4ccccn4)CC3)cc2)cc1	93*	41*	-8%	22%	.	-3%
COC(=O)c1cc(-c2ccc(Br)cc2)n[nH]1	41*	29*	2%	?	.	-4%
CC(OC(=O)c1cccc(-n2cnnn2)c1)c1nc2ccccc2c(=O)[nH]1 (stereo not drawn)	.	.	5%	?	?	-9%
Cc1nc2c(nc1C)C(=O)c1ccccc1C2=O	.	.	7%	.	.	.
O=C(Nc1ccon1)c1ccc(Br)s1	57*	25*	-4%	-3%	21%	0%
CCn1nc(C)cc1C(=O)n1nc(C)c(Sc2ncccn2)c1C	-4	-1	-12%	7%	24%	1%
CCOc1ccc(C(=O)CCC(=O)NCC(=O)Nc2c(C)cccc2C)cc1	.	.	-3%	-22%	?	2%
CCC1CN(S(=O)(=O)c2cc(-c3cc(C)no3)ccc2OC)c2cc(C)ccc2O1 (stereo not drawn)	-8	7	-12%	?	10µM*	-2%
O=C(NC1CCSc2ccccc21)c1cccc([N+](=O)[O-])c1 (stereo not drawn)	48*	23	0%	2.3µM*	1.5µM*	6%
O=C(COC(=O)c1cccc(S(=O)(=O)N2CCOCC2)c1)c1ccccc1	100*	40*	-1%	?	15%	-1%
CC(=O)Nc1sc2c(c1C(c1ccccn1)N1CCN(C)CC1)CCCC2 (stereo not drawn)	-11	-6	-13%	?	-25%	3%
COc1ccc(N2C(=O)CCC(C(=O)NCc3ccccn3)C2c2ccc(F)cc2)cc1 (stereo not drawn)	-10	-4	7%	?	.	-4%
C#CCOCCOCCOCCNc1nc(N2CCN(C(=O)[C@H](CCCCN)n3cc(CN)nn3)CC2)nc(N2CCN(C(=O)[C@H](CCC(=O)O)n3cc([C@@H](N)CCSC)nn3)CC2)n1	.	.	7%	.	.	0%
C=C(C)Cn1c2ccc(NC(=O)NCCc3ccccc3)cc2c(=O)n1C	.	.	7%	.	.	.
CCOC(=O)C(NC(=O)CC)(Nc1ccccc1OC)C(F)(F)F (stereo not drawn)	-3	17*	-5%	49%	1%	14%
CCOC(=O)c1cc2c(=O)n3cccc(C)c3nc2n(Cc2ccco2)c1=NC(=O)c1cccnc1	33*	6	-24%	?	?	1%
CC(=O)C1=NN(c2ccccc2)C2(S1)S/C(=C\c1ccccc1)C(=O)N2c1ccccc1 (stereo not drawn)	-7	5	-16%	.	12µM*	3%
CC(C)CN(CC(C)C)CC(O)COc1ccccc1Br (stereo not drawn)	-12	-4	10%	3.3µM*	?	6%
CC(C)(C)SCCNC(=O)/C=C/c1ccc([N+](=O)[O-])cc1	33*	21*	2%	?	11%	-14%
O=C(Cn1nnc2ccccc2c1=O)NCC1CCC(C(=O)O)CC1 (stereo not drawn)	14	-1	3%	18%	-5%	1%
COc1cccc(CC2(CO)CCCN(Cc3cn(C)c4ccccc34)C2)c1 (stereo not drawn)	-15	2	-2%	10%	?	0%
COCCn1c(N)c(N(Cc2ccccc2)C(=O)Cc2c(Cl)cccc2Cl)c(=O)[nH]c1=O	13	-3	-6%	9%	20%	3%
Clc1ccc(-c2nnc(SCc3nc4ccccc4[nH]3)o2)c(Cl)c1	32	17*	1%	-13%	4%	8%

Screens deposited in PubChem BioAssay by National Center for Advancing Translational Sciences (NCATS).
